In the library only some 1.3% were active in any assay of this set; here they are far more common.
Gli-Sufu antag – blocks Gli-Sufu signaling in a luciferase reporter; Sufu-KO-LIGHT fibroblasts, Gli luciferase reporter luminescence; inhibition, % at 5 µM; 340,000 compounds, 0.74% hits;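 active = inhibition above about 55%, limit read from the data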
NCOA1 inh – human NCOA1 inhibition. Q15788. HEK293 GAL4-SRC1 luciferase reporter, luminescence. inhibition, % at 3.6 µM. 360,000 compounds, 0.12% hits;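 active = inhibition above the campaign mean plus 3 SD, with each screening campaign given its own cutoff, cut at about 60% in these data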
NR5A2 inv ag – suppresses constitutive activity of human LRH-1; inhibition, % at 3.6 µM; AID 602396; HEK293T StAR-luciferase reporter, LRH-1 transfected, 24 h; 360,000 compounds, 0.13% hits;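 active = inhibition above the mean inhibition of all tested compounds plus 3 SD, cut at about 73% in these data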
NCOA2 inhibitor – inhibits human steroid receptor coactivator 2. inhibition, % at 9 µM. AID 651957. HEK293 GAL4-SRC2 luciferase reporter, luminescence. Q15596. 370,000 compounds, 0.17% hits;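 active = inhibition above the mean inhibition of all tested compounds plus 3 SD, set per campaign, cut at about 52% in these data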
SRC3 inh – human NCOA3 inhibition; 360,000 compounds, 0.17% hits; Q9Y6Q9; inhibition, % at 3.6 µM; HEK293 GAL4-SRC3 luciferase reporter, luminescence; AID 588352;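 active = inhibition above a per-campaign cutoff, the mean of all compounds plus 3 SD, cut at about 60% in these data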;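 also: higher means less SRC3-driven luciferase light from the GAL4 reporter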
Target sequence (Q9Y6Q9 whole entry, looked up, the tested form may be a part): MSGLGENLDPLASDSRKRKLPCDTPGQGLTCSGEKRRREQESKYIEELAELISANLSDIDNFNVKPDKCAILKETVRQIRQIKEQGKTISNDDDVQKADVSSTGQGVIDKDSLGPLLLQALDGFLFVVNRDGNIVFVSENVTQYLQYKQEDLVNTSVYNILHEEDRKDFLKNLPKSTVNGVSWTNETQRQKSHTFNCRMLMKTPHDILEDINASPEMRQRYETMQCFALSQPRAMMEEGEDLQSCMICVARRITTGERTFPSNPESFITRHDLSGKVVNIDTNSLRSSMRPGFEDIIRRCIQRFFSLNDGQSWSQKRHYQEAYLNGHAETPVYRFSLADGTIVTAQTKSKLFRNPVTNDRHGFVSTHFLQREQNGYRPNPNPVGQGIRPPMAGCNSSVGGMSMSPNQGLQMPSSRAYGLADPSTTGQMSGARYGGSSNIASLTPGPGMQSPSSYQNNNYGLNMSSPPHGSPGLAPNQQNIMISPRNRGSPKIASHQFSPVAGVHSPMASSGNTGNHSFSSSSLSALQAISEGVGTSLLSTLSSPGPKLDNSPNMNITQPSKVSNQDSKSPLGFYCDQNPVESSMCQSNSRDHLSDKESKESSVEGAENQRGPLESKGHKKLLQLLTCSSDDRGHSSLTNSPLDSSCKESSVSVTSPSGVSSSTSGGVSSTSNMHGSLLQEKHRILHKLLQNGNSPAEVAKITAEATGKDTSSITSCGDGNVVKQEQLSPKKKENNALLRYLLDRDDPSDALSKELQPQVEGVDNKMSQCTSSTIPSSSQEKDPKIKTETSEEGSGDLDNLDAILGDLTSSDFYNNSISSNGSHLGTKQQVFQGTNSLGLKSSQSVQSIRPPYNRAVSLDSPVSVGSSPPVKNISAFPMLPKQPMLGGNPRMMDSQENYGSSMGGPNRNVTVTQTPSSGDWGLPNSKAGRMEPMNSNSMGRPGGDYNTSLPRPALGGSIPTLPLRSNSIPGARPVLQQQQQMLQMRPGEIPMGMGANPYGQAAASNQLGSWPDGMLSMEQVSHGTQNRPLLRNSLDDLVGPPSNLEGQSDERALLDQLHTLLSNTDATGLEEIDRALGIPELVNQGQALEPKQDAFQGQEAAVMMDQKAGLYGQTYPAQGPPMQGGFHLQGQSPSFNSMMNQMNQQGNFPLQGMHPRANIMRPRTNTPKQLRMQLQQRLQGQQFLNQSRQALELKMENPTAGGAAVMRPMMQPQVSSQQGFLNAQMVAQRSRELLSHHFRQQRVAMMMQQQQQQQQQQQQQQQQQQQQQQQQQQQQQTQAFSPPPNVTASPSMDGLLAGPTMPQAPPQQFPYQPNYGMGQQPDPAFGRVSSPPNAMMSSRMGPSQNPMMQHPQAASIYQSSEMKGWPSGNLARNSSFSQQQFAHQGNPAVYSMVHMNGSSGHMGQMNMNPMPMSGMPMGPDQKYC
COUP-TFII inh – NR2F2 (human) inhibition, primary screen | AID 686940 | inhibition, % at 8.6 µM | HEK293T NGFI-A luciferase reporter, luminescence | 370,000 compounds, 0.7% hits | P24468;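 active = inhibition above a per-plate cutoff, mean inhibition of test wells between control levels plus 3 SD, cut at about 38% in these data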;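 also: cells cotransfected with COUP-TFII expression vector driving the NGFI-A reporter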
VP16 Luc counter – VP16 inhibition counter-screen for COUP-TFII | inhibition, % at 8.5 µM | HEK293 Gal4-VP16 luciferase reporter, luminescence | AID 687007 | shares compounds with COUP-TFII inh | 2,500 compounds, 25% hits; in the data active = inhibition above about 13%
COUP-TFII conf – confirmation of human COUP-TFII (NR2F2) inhibitors; shares compounds with COUP-TFII inh; HEK293 NGFI-A luciferase reporter, luminescence; inhibition, % at 8.5 µM; 2,500 compounds, 45% hits; AID 687008;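 active = mean inhibition over three repeats above a set limit taken from the earlier primary screen, cut at about 38% in these data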
Large screens that a line does not name were inactive (follow-up assays come after a bar, where shown).

Cn1c(=O)n(C)c2cc([N+](=O)[O-])c(N3CCN(C(=O)c4ccccc4Cl)CC3)cc21	COUP-TFII inh 45 | VP16 Luc counter inactive | COUP-TFII conf inactive
COc1cccc(OCCn2cc(C(C)=O)c3ccccc32)c1	COUP-TFII inh 49 | VP16 Luc counter inactive | COUP-TFII conf 43
COC(=O)C1CN(C2CC2)CCS(=O)(=O)N1Cc1cn(Cc2ccccc2)nn1 (stereo unspecified)	none (no result: Gli-Sufu antag, NCOA1 inh, NR5A2 inv ag, SRC3 inh)
COc1ccc(OC(=O)N2C/C(=C/c3ccccc3)C(=O)/C(=C\c3ccccc3)C2)cc1	none
COC(=O)[C@]12C[C@H](CC(=O)NCc3cccs3)C(=O)N(Cc3ccc(Cl)cc3Cl)C1=C[C@H](C(C)(C)C)O[C@@H]2C	none (no result: Gli-Sufu antag, NCOA1 inh, NR5A2 inv ag, SRC3 inh)
O=C1CCC2(CCC(c3ccccc3)CC2)N1CCCO (stereo unspecified)	none (no result: Gli-Sufu antag, NCOA1 inh, NR5A2 inv ag, SRC3 inh)
Cc1cc(CN(C)C(=O)c2cc(COc3ccc4ncccc4c3)on2)on1	COUP-TFII inh 55 | VP16 Luc counter inactive | COUP-TFII conf 43
CC(CNC(=O)c1cc(COc2ccc3ncccc3c2)on1)c1ccccc1 (stereo unspecified)	COUP-TFII inh 46 | VP16 Luc counter inactive | COUP-TFII conf inactive
Nc1c(Cl)ncnc1NCCc1ccc(O)cc1	COUP-TFII inh 47 | VP16 Luc counter inactive | COUP-TFII conf inactive
Cc1nc(-c2ccc(C(=O)Nc3cccc(F)c3)cc2)cs1	COUP-TFII inh 56 | VP16 Luc counter inactive | COUP-TFII conf inactive
CC(=O)Nc1ccc(-c2csc(Nc3cc(C)ccn3)n2)cc1	COUP-TFII inh 53 | VP16 Luc counter inactive | COUP-TFII conf inactive
Cc1cc(/C=N/n2cnnc2)c(C)n1-c1ccc(Cl)cc1	none
CCCCCCCCN1C(=O)[C@@H](CC(=O)N2CCN(C(=O)OCC)CC2)C[C@@]2(C(=O)OC)C1=C[C@H](COCc1ccccc1)O[C@@H]2C	none (no result: Gli-Sufu antag, NCOA1 inh, NR5A2 inv ag, SRC3 inh)
CC(COc1ccccc1)CN1CCC(C(O)(c2ccccc2)c2ccccc2)CC1 (stereo unspecified)	none (no result: Gli-Sufu antag, NCOA1 inh, NR5A2 inv ag, SRC3 inh)
CCOC(=O)c1ccc[n+]([O-])c1	none
COC(=O)[C@]12C[C@H](CC(=O)NCc3ccc(C)o3)C(=O)N(CCc3ccc(OC)c(OC)c3)C1=C[C@H](C(C)C)O[C@@H]2C1CC1	none (no result: Gli-Sufu antag, NCOA1 inh, NR5A2 inv ag, SRC3 inh)
CC1=C/C(=N\NC(=S)Nc2cccnc2)CC(C)(C)C1	COUP-TFII inh 39 | VP16 Luc counter inactive | COUP-TFII conf inactive
CCN(C(=O)C1CCN(c2nc(-c3ccc(OC)cc3)no2)CC1)c1ccc(OC)cc1	COUP-TFII inh 52 | VP16 Luc counter inactive | COUP-TFII conf inactive
COc1cccc(CNc2nc3cc(-c4ccc(OC)c(OC)c4)sc3c(=O)n2C)c1	none (no result: Gli-Sufu antag)
COc1cc(/C=C/C(=O)c2ccc3c(c2)OCCO3)cc(Br)c1OCC(=O)N(C)C	NCOA2 inhibitor 54.8, COUP-TFII inh 37.6 | VP16 Luc counter 30.6 | COUP-TFII conf inactive
CC(=O)c1ccc(N2CCN(C(=S)Nc3ccc(Oc4ccccc4)cc3)CC2)cc1	COUP-TFII inh 69 | VP16 Luc counter inactive | COUP-TFII conf 56
COc1ccc(-c2nc(-c3ccccn3)no2)cc1	Gli-Sufu antag 69, NCOA2 inhibitor 75, SRC3 inh 69, COUP-TFII inh 83 | VP16 Luc counter 60 | COUP-TFII conf 81
Cc1ccccc1NC(=O)N(C)[C@H]1C[C@H]2c3[nH]c4c(-c5ccccc5)cccc4c3CCN2C[C@H]1[C@H](C)O	none (no result: Gli-Sufu antag, NCOA1 inh, NR5A2 inv ag, SRC3 inh)
O=C(/C=C/c1ccncc1)c1ccc2c(c1)OCCO2	none
Cc1cc(C)n(-c2ccc(C(=O)Nc3cccc(S(=O)(=O)N(C)C)c3)cc2)n1	COUP-TFII inh 42.7 | VP16 Luc counter 14.1 | COUP-TFII conf 38.7
O=S1(=O)c2ccc(Br)cc2OC[C@@H](Cc2ccccc2)N1Cc1cn(CCC2OCCO2)nn1	none (no result: Gli-Sufu antag, NCOA1 inh, NR5A2 inv ag, SRC3 inh)
Cc1ccc(NC(=O)CNc2ccc(Cl)c(Cl)c2)cc1S(=O)(=O)N(C)C	COUP-TFII inh 54.3 | VP16 Luc counter inactive | COUP-TFII conf 40.2
C=C1C(=O)[C@]23C[C@H]1CCC2[C@@]1(C)C(C[C@@H]3O)[C@](C)(C(=O)OC)CC[C@@H]1OC(C)=O (stereo partly specified)	NR5A2 inv ag 83, NCOA2 inhibitor 59, COUP-TFII inh 49 (no result: Gli-Sufu antag) | VP16 Luc counter 64 | COUP-TFII conf 52
C[n+]1c2n(c3ccccc31)N=C(c1ccc(Br)cc1)CS2	Gli-Sufu antag 68, COUP-TFII inh 48 | VP16 Luc counter 20 | COUP-TFII conf 51
COc1cc(NC(=O)c2cccs2)c(C(=O)OCC(=O)c2cc(C)n(-c3ccccc3)c2C)cc1OC	NCOA2 inhibitor 57, COUP-TFII inh 65 | VP16 Luc counter 18 | COUP-TFII conf inactive
O=Cc1cn(-c2ccccc2)nc1-c1ccccc1	none
COc1cccc2c1C(=O)c1c(O)c3c(c(O)c1C2=O)C[C@@](O)(C(C)=O)C[C@@H]3O[C@H]1C[C@H](N)[C@H](O)[C@H](C)O1	NR5A2 inv ag 99, SRC3 inh 82, COUP-TFII inh 54 | VP16 Luc counter 28 | COUP-TFII conf 44
O=C(N/N=C\c1ccc(-c2ccc([N+](=O)[O-])cc2)o1)c1ccc2c(c1)OCO2	none
Cc1ccc(OCCn2ccnc2)c(C)c1	none
COc1ccc(OC)c(C2(O)CSC(=Nc3cccnc3)N2Cc2ccco2)c1 (stereo unspecified)	none
C/C(C=NNC(=O)CSc1nnc(-c2ccc(Cl)cc2)n1-c1ccc(C)cc1)=C\c1ccccc1	none (no result: Gli-Sufu antag, NCOA1 inh, NR5A2 inv ag, SRC3 inh)
CCOc1ccc(S(=O)(=O)Nc2ccc(C(=O)N3CCCC3)cc2)cc1	none
CN1Cc2nnn(Cc3ccccc3)c2-c2ccccc2S1(=O)=O	none (no result: Gli-Sufu antag, NCOA1 inh, NR5A2 inv ag, SRC3 inh)
O=C(c1ccccc1)c1ccc(OCC(O)CN2CCN(S(=O)(=O)N3CCCCC3)CC2)cc1 (stereo unspecified)	COUP-TFII inh 42 | VP16 Luc counter inactive | COUP-TFII conf inactive
CC(=NCc1ccco1)c1c(C)[nH]n(-c2nc3ccccc3s2)c1=O	COUP-TFII inh 62 | VP16 Luc counter inactive | COUP-TFII conf inactive
CN(C(=O)c1cccc(NC(=O)Cc2ccc(NC(=O)C3CCCN(C(=O)CCc4ccccc4)C3)cc2)c1)C1CCC1 (stereo unspecified)	COUP-TFII inh 48.3 | VP16 Luc counter inactive | COUP-TFII conf inactive
CCOC(=O)c1cc2c(=Cc3ccc(N(C)C)cc3)c3ccccc3n2[n+]1C	Gli-Sufu antag 76, NR5A2 inv ag 73, COUP-TFII inh 58 | VP16 Luc counter 21 | COUP-TFII conf 49
O=C(Nc1nc2cc3c(cc2s1)OCCO3)c1ccco1	NCOA2 inhibitor 59, COUP-TFII inh 69 | VP16 Luc counter inactive | COUP-TFII conf inactive
CCC(C)NC(=S)Nc1ccc(C(=O)OC)cc1 (stereo unspecified)	COUP-TFII inh 39.0 | VP16 Luc counter inactive | COUP-TFII conf inactive
C[C@H](O)[C@@H]1CN2CCc3ccc(N4CCOCC4)cc3[C@@H]2C[C@@H]1N(C)C(=O)c1cccc(Cl)c1	none (no result: Gli-Sufu antag, NCOA1 inh, NR5A2 inv ag, SRC3 inh)
CC[C@@H](CCC(=O)N(c1ccccc1)c1ccccc1)c1ccc(C)cc1	none (no result: Gli-Sufu antag, NCOA1 inh, NR5A2 inv ag, SRC3 inh)
CN(C)/C=C/c1c([N+](=O)[O-])c2ccc(O)cc2n1-c1ccccc1	COUP-TFII inh 40.0 | VP16 Luc counter inactive | COUP-TFII conf inactive
COCC(=O)OC1CCn2c1nc1c2C(=O)C(C)=C(NC(C)=O)C1=O (stereo unspecified)	NCOA1 inh 89.9, NR5A2 inv ag 96.1, NCOA2 inhibitor 72.9, SRC3 inh 87.6, COUP-TFII inh 71.8 | VP16 Luc counter 49.7 | COUP-TFII conf 73.6

Compound activity from PubChem.
